Potency data for 40 molecules are collected here from PubChem BioAssay (NCATS).

Results filed as inconclusive are left out. Where a call stands in place of a potency, no number is given. Active and inactive are the calls of the source. Calls come from the whole dose curve; as a rule, active = well fitted cell-killing curve with a large enough effect; inconclusive = small, poorly fitted or top-dose-only effect, or effect the other way; inactive = no such curve, though single readings can be large or run the other way.
Potency is the fitted concentration of half-maximal effect.

A short description of the assay: Quantitative highthroughput screen to assess conditional lethalithy of NOMO1 cells grown in Human Plasma-Like Medium with dialyzed fetal bovine serum (HPLM+ds) (AID 1963878). Note: nearly all actives have a fitted effect of over 35% in size. Particulars: NOMO1 AML cells in HPLM+ds, CellTiter-Glo viability, 48 h; series mostly up to 45.8 µM. From the text: Assay Provider: Jason Cantor Ph.D.
Department of Biochemistry
University of Wisconsin-Madison, Madison, WI, USA
Chemical screening studies have identified drug sensitivities across hundreds of cancer cell lines but most putative therapeutics fail to translate. Discovery and development of drug candidates in models that more accurately reflect nutrient levels in human blood is a major challenge. Here we performed high-throughput screens in conventional versus Human Plasma-Like Medium (HPLM) to identify compounds that were "missed" when screening using the artificial culture condition. Sets of conditional anticancer compounds spanned phases of clinical development and included non-oncology drugs were assessed. […] We also traced conditional phenotypes for several chemotherapeutics to availability of HPLM-specific metabolites and confirmed others for compounds whose reported targets are encoded by nonessential genes. Our findings establish generalizable strategies for exploiting conditional lethality in HPLM to reveal therapeutic candidates and mechanisms of action in cancer cells.
Described herein are the results of each viability screens against three cell lines: NOMO1 (an acute myeloid leukemia cell line); P12-Ichikawa (a T-cell acute lymphoblastic leukemia); and SEM (a B-cell ALL). Each assay was screened using 3 different cell culture media: homemade human plasma-Like medium with 10% dialyzed fetal bovine serum (HPLM+ds); RPMI1640 with 10% untreated FBS and 5mM glucose (RPMI+s); and RPMI1640 with 10% dialyzed fetal bovine serum and 5 mM glucose (RPMI+ds).
PROTOCOL TABLE (as described by Inglese J, Shamu CE and Guy RK. 2007)
SEQUENCE No. (e.g., 1, 2, 3, etc.); […] (e.g., Cells, Incubation, Reagent, etc.); VALUE and DESCRIPTION.
1; Cells; 5 uL; white, solid bottom 1536-well Greiner assay plate.
2; Compounds; 23 nL; Kalypsis pin tool (Wako USA) equipped with a 1536-well pin head to transfer to the assay plates.
3; Incubation; 48 hours; 37C incubation.
4; Reagent; 3 uL; CellTiter Glo (Promega).
5; Incubation; 5 min, room temperature
6; Detection; Luminescence, Viewlux PerkinElmer.
NOTES (numbers refer to Sequence numbers above)
1. Briefly, 5 ul of cell reagent was dispensed using a Multidrop Combi Dispenser. The NOMO1 and SEM cells were plated at 500 cells/well and the P12-Ichikawa line at 1000 cells/well.
2. After seeding the cells, 23 nL of MIPE 4.1 library compounds (in DMSO) were added to each plate using a Kalypsys 1536 Pintool dispenser. Bortezomib at final concentration of […] and DMSO were added to each plate as positive and negative controls respectively. For each screen, MIPE 4.1 compounds were added over an eleven-point concentration range […] in 3-fold dilutions.
3. Each plate was covered with a stainless steel gasketed lid to prevent evaporation and incubated for 48 hour at 37C, 95% relative humidity, and 5% CO2.
4-5. Three microliter CellTilter-GloTM luminescent substrate mix (Promega) reagent was added to the assay plate and incubated at room temperature for 5 min.
6. The luminescence signal was measured using a ViewLux (PerkinElmer) multiplate reader with a 2 second exposure time per plate. Data for each compound were normalized as percent viability such that measurements for DMSO and the empty well controls in each plate were defined as 100% and 0%, respectively.
For orientation: ATP-based viability assays read luminescence as a measure of living cells.
Turning to `CC(=Cc1csc(C)n1)[C@@H]1C[C@H]2O[C@@H]2CCC[C@H](C)[C@@H](O)[C@@H](C)C(=O)C(C)(C)[C@@H](O)CC(=O)O1`, the Potency result is “inactive”.
As to `CCOc1ccccc1-n1c(C(C)N2CCN(C(=O)COc3ccc(Cl)cc3)CC2)nc2ccccc2c1=O` (stereo not given), the Potency was 0.741 µM (active).
Consider `COc1cc(OC)c(OC)cc1C=O`, for which the Potency entry is “inactive”.
On to `CC1=C(O)C(=O)C=C2C1=CC=C1[C@@]2(C)CC[C@@]2(C)[C@@H]3C[C@](C)(C(=O)O)CC[C@]3(C)CC[C@]12C`, for which the Potency was 2.96 µM (active).
Take `COc1ccc2c(c1OC)CN1CCc3cc4c(cc3C1C2)OCO4` (stereo not given): the Potency is 1.48 µM (active).
`COc1cc(C(=O)N2CC[C@@H](O)[C@@H](N)C2)cc2nc(-c3cc4ccccc4n3CC3CC3)n(C)c12`: the Potency is 0.234 µM (active).
Then `CCC1(c2ccc(N)cc2)CCC(=O)NC1=O` (stereo not given), with “inactive”; and `C[C@]12COC(=O)C[C@@H]1CC[C@@H]1[C@H]2CC[C@@]2(C)[C@H]1CC[C@]2(C)O`, with “inactive”; and `COc1ccc(C(CN(C)C)C2(O)CCCCC2)cc1` (stereo not given), with “inactive”.
Take `O=C(O)c1nn(Cc2ccc(Cl)cc2Cl)c2ccccc12`: the Potency entry was “inactive”.
Then `C[C@@H]1O[C@@H](O[C@@H]2C=C3CC[C@@H]4[C@@H](CC[C@]5(C)[C@H](c6ccc(=O)oc6)CC[C@@]45O)[C@@]3(C)CC2)[C@H](O)[C@H](O)[C@H]1O`, with 0.0332 µM (active); and `Cn1c(CCCC(=O)O)nc2cc(N(CCCl)CCCl)ccc21`, with “inactive”; and `CCN1C[C@]2(OC(=O)c3ccccc3NC(C)=O)CC[C@H](OC)[C@@]34[C@H]5CC6[C@@H](OC)C[C@](O)(C(C[C@@H]23)[C@@H]14)[C@@]5(O)[C@@H]6OC`, with “inactive”.
Turning to `NC1=NC(=O)N2CC12` (stereo not given), the Potency is 4.18 µM (active).
Then `O=C(Oc1ccc([N+](=O)[O-])cc1)N1CCN(Cc2cccc(Oc3ccccc3)c2)CC1`, with “inactive”; and `COC1=CC(C)=C[C@@H](C)[C@@H](O)[C@@H](C)CC(C)=CC=C[C@H](OC)[C@H]([C@@H](C)[C@@H](O)[C@H](C)[C@@]2(O)C[C@@H](O)[C@H](C)[C@@H](C(C)C)O2)OC1=O`, with 0.0662 µM (active); and `C[C@@H]1[C@H](O)[C@@H](C)C=CC=CCCC=CC=CC=CC=C[C@H](O[C@H]2O[C@@H](C)[C@H](O)[C@@H](N)[C@@H]2O)CC2O[C@](O)(C[C@@H](O)[C@H](O)CC[C@@H](O)C[C@@H](O)C[C@@H](O)CC(=O)O[C@H]1C)C[C@H](O)[C@H]2C(=O)O`, with “inactive”.
Then `CCNC(=O)C[C@@H]1N=C(c2ccc(Cl)cc2)c2cc(OC)ccc2-n2c(C)nnc21`, with 5.9 µM (active).
On to `C[C@H]1CCCC=CC2C[C@H](O)C[C@@H]2[C@H](O)C=CC(=O)O1` (stereo not given in full), for which the Potency result is “inactive”.
For the molecule `O=C(O)C(=O)c1cn(Cc2ccccc2)c2ccc(-c3ccc(OC(F)(F)F)cc3)cc12`, the Potency result is “inactive”.
Take `C=C[C@@H]1CN2CCC1C[C@@H]2[C@@H](O)c1ccnc2ccccc12` (stereo not given in full): the Potency result was “inactive”.
Take `CC[C@H]1C=CC=CC[C@@H](C)[C@H](O)[C@@](C)(O)C(=O)[C@@H](C)[C@H](O)[C@@H](C)C(=O)[C@@H](C)[C@H](O)[C@@H](C)C=CC(=O)O[C@@H]2[C@@H](C)[C@H](CC1)O[C@]1(CC[C@H](C)[C@H](C[C@@H](C)O)O1)[C@H]2C`: the Potency was 2.64 µM (active).
Take `CCc1c(C(=O)C(N)=O)c2c(OCC(=O)O)cccc2n1Cc1ccccc1`: the Potency entry was “inactive”.
Turning to `C[C@@H]1[C@@H](CC(C[C@H]2O[C@@H]3O[C@]4(C)CC[C@@H]5[C@H](C)CC[C@@H]([C@H]2C)[C@@]35OO4)C[S+](=O)([O-])c2ccc(COC(=O)N(C)C)cc2)O[C@@H]2O[C@]3(C)CC[C@H]4[C@H](C)CC[C@@H]1[C@@]24OO3` (stereo not given in full), the Potency is 0.418 µM (active).
Turning to `C#CC1(O)CCC2C3CCC4=CC(=O)CCC4(C)C3CCC21C` (stereo not given), the Potency result was “inactive”.
Then `COC[C@@H](NC(C)=O)C(=O)NCc1ccccc1`, with 18.7 µM (active); and `O=c1[nH]c2ccccc2n1CCCN1CCC(n2c(=O)[nH]c3cc(Cl)ccc32)CC1`, with “inactive”; and `CCNC(=O)CC1N=C(c2ccc(Cl)cc2)c2cc(OC)ccc2-n2c(C)nnc21` (stereo not given), with “inactive”.
Then `O=C1CC[C@@]2(O)[C@H]3Cc4ccc(O)c5c4[C@@]2(CCN3CC2CC2)[C@H]1O5`, with 9.35 µM (active); and `Oc1ccc2c3c1O[C@H]1c4[nH]c5c(c4C[C@@]4(O)[C@@H](C2)N(CC2CC2)CC[C@]314)C[C@@]1(O)[C@H]2Cc3ccc(O)c4c3[C@@]1(CCN2CC1CC1)[C@H]5O4`, with “inactive”; and `CN[C@@H]1Cc2cccc3[nH]c(=O)n(c23)C1`, with “inactive”.
`O=C(Nc1ccncc1)C(=O)c1cn(Cc2ccc(Cl)cc2)c2ccccc12`: the Potency is 0.059 µM (active).
Take `CC1(N2CCC(n3c([C@@H]4CCCNC4)nc4ccccc43)CC2)CCCCCCC1`: the Potency was 13.2 µM (active).
Then `CC(N[C@H]1C[C@H]1c1ccccc1)c1ccc2c(c1)OCCO2` (stereo not given in full), with “inactive”; and `C#CCN(C)[C@H](C)Cc1ccccc1`, with “inactive”; and `CC(=CCCC1=CCC(C2=CC(=O)OC2O)OC1O)CCC1=C(C)CCCC1(C)C` (stereo not given), with “inactive”.
Consider `COc1cccc2c1[C@]13CCN(CC4CC4)[C@H](C2)[C@]1(OC)CCC(=O)C3`, for which the Potency entry is “inactive”.
As for `O=c1[nH]c2ccccc2n1C1CCN(Cc2ccc(-c3[nH]c4cc5ncnc5cc4nc3-c3ccccc3)cc2)CC1`, the Potency result is “inactive”.
In the case of `CC(C)(C)c1cc(C=C(C#N)C#N)cc(Br)c1O`, the Potency entry is “inactive”.
Take `CN1CCN(C(=O)O[C@H]2c3nccnc3C(=O)N2c2ccc(Cl)cn2)CC1`: the Potency result is “inactive”.
